Experiment [1] has as its target Glucocorticoid receptor (Homo sapiens) (UniProt P04150). Description: ATG_GR_TRANS: Attagene TRANS-FACTORIAL HepG2 Assay for human Glucocorticoid Receptor (GR) (AID 2282978).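 Also: activators score as hits since higher reporter transcript over DMSO is fitted.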 As to conditions: HepG2 Attagene TRANS GR reporter, mRNA transcription. The procedure, abridged: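 In this trans-factorial format, exogenous NR-GAL4 chimeric proteins in transfected HepG2 cells regulate GAL4-UAS reporter transcription. After 24 h treatment, reporter mRNA induction relative to DMSO is read by RT-PCR and capillary electrophoresis.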

Experiment [2] addresses Oxysterols receptor LXR-alpha (Homo sapiens) (UniProt Q13133). As to the kind of experiment: ATG_LXRa_TRANS: Attagene TRANS-FACTORIAL HepG2 Assay for human Liver X Receptor alpha (LXRa) (AID 2282980). The conditions noted are these: HepG2 Attagene TRANS reporter, LXRa transactivation. In outline:
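Transient HepG2 transfectants, 24 h dosing, RT-PCR/CE mRNA reporter quantitation; gain-of-signal vs DMSO.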

A short description of experiment [3]: ATG_M_32_TRANS: Attagene TRANS-FACTORIAL HepG2 Assay for M32 Transcription Factor (Internal Marker) (AID 2282984).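 Also: transcript level of a background control reporter unit measured by RT-PCR and capillary electrophoresis.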 As to conditions: HepG2 Attagene TRANS M32 internal marker reporter. In outline:
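Internal-marker readout from a multiplexed transcription reporter panel. HepG2 cells were transfected with GAL4-UAS reporter units, treated 24 hours, and reporter transcript levels determined by fluorescence after RT-PCR and capillary separation.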

Experiment [4] addresses Nuclear receptor subfamily 4 group A member 2 (Homo sapiens) (UniProt P43354). Description: ATG_NURR1_TRANS: Attagene TRANS-FACTORIAL HepG2 Assay for human Nuclear Receptor Related Protein 1 (NURR1) (AID 2282985). As to conditions: HepG2 Attagene TRANS reporter, mRNA readout. In outline:
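Endpoint: reporter mRNA increase relative to DMSO. HepG2 cells transfected with reporter units, treated 24 h; RNA processed by RT-PCR, labelling, HpaI digestion and capillary electrophoresis.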

The target of experiment [5] is Transcriptional activator Myb (Homo sapiens) (UniProt P10242). Description: ATG_Myb_CIS: Attagene CIS-FACTORIAL HepG2 Assay for human Myeloblastosis (Myb) Proto-Oncogene Transcription Factor (AID 2282986; active = hit-call score of the fitted dose curve at least 0.9, where 1 is the maximum; inactive = score below 0.9). The conditions noted are these: HepG2 Attagene CIS-FACTORIAL Myb reporter transcription; actives raise or lower the signal. In outline:
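Steps: transfect HepG2 with cis-regulated reporter units; dose with chemical for 24 h; isolate RNA, reverse-transcribe, PCR-amplify and FAM-label reporter sequences; digest with HpaI; resolve by capillary electrophoresis. Activity fitted in both directions relative to DMSO.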

The target in experiment [6] is Nuclear respiratory factor 1 (Homo sapiens) (UniProt Q16656). Description: ATG_NRF1_CIS: Attagene CIS-FACTORIAL HepG2 Assay for human Nuclear Respiratory Factor 1 (NRF1) Orphan Gene (AID 2282987; active = hit-call score of the fitted dose curve at least 0.9, where 1 is the maximum; inactive = score below 0.9). As to conditions: HepG2 NRF1 cis-element reporter, Attagene multiplex; actives raise or lower the signal. The procedure, abridged:
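Fluorescence intensity of labelled reporter cDNA fragments, resolved by capillary electrophoresis, served as readout for NRF1 cis-element activity. Transiently transfected HepG2 cells were dosed for 24 hours; activity in either direction was fitted against DMSO negative control.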

A short description of experiment [7]: ATG_NFI_CIS: Attagene CIS-FACTORIAL HepG2 Assay for human Nuclear Factor I (NFI) (AID 2282989; active = hit-call score of the fitted dose curve at least 0.9, where 1 is the maximum; inactive = score below 0.9). The conditions noted are these: HepG2 cis-regulatory reporter, NFI response element transcription; actives raise or lower the signal. The procedure, abridged: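 Read-out: reporter mRNA via RT-PCR plus capillary electrophoresis with fluorescence detection. Transiently transfected HepG2 (endogenous TF activity on cis promoters), 24 h compound exposure; gain or loss of signal fitted against DMSO.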

Experiment [8] addresses Oxysterols receptor LXR-beta (Homo sapiens) (UniProt P55055). As to the kind of experiment: ATG_LXRb_TRANS: Attagene TRANS-FACTORIAL HepG2 Assay for human Liver X Receptor beta (LXRb) (AID 2282981). As to conditions: HepG2 Attagene TRANS GAL4-LXRb reporter, mRNA. In outline: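 Multiplexed reporter assay, HepG2, 24 h dosing. Fluorescence of labelled RT-PCR products after capillary electrophoresis gives transcript level; positive fitting direction relative to DMSO.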

Experiment [9] concerns the target Hepatocyte nuclear factor 4-alpha (Homo sapiens) (UniProt P41235). Description: ATG_HNF4a_TRANS: Attagene TRANS-FACTORIAL HepG2 Assay for human Hepatocyte Nuclear Factor 4 alpha (HNF4a) (AID 2282982). As to conditions: HepG2 HNF4a transactivation reporter, mRNA readout. In outline: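 Endpoint reflects transcriptional activation of a GAL4-UAS reporter by an HNF4a-GAL4 chimera in transfected HepG2 cells, 24 h post-dosing. Fluorescence from RT-PCR products separated by capillary electrophoresis; DMSO baseline.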

Experiment [10] in a line: ATG_M_06_TRANS: Attagene TRANS-FACTORIAL HepG2 Assay for M06 Transcription Factor (Internal Marker) (AID 2282983). As to conditions: HepG2 Attagene TRANS M06 internal marker reporter. The procedure, abridged: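 Human liver HepG2 cells bearing transiently transfected chimeric NR-GAL4 reporter units were treated with chemicals for 24 h. Total RNA was reverse-transcribed, reporter sequences amplified and labelled, then quantified by capillary electrophoresis. Activity was fitted upward relative to DMSO.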

Records with an inconclusive call do not appear. Calls of active or inactive are those of the source. The calls were made as follows, unless noted: active = hit-call score of the fitted dose curve at least 0.9, where 1 is the maximum; inconclusive = response in the unintended direction; inactive = score below 0.9.

One may read the AC50 as the concentration giving half of the maximal activity seen.

Chain of Glucocorticoid receptor (Homo sapiens) (P04150 whole entry, looked up, the tested form may be a part): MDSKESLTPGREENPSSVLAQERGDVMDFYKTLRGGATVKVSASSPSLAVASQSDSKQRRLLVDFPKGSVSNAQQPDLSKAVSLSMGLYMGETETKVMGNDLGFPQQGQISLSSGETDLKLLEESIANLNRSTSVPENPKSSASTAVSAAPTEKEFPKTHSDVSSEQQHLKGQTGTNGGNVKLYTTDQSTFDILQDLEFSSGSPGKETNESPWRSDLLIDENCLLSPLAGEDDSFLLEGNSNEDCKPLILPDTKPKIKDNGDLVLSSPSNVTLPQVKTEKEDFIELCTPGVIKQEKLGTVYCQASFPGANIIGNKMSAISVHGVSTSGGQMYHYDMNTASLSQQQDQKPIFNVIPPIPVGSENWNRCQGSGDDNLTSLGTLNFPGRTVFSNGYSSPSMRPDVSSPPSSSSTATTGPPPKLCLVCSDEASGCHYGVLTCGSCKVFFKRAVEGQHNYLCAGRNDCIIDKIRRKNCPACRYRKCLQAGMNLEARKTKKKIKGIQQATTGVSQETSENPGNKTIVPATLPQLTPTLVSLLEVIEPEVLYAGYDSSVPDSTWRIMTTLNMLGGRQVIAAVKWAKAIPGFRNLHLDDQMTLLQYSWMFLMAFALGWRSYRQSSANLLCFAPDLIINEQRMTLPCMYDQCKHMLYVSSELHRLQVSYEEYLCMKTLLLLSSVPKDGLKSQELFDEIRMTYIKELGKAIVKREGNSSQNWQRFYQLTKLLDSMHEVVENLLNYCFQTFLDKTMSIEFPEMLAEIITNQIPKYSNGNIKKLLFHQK
Chain of Oxysterols receptor LXR-beta (Homo sapiens) (P55055 whole entry, looked up, the tested form may be a part): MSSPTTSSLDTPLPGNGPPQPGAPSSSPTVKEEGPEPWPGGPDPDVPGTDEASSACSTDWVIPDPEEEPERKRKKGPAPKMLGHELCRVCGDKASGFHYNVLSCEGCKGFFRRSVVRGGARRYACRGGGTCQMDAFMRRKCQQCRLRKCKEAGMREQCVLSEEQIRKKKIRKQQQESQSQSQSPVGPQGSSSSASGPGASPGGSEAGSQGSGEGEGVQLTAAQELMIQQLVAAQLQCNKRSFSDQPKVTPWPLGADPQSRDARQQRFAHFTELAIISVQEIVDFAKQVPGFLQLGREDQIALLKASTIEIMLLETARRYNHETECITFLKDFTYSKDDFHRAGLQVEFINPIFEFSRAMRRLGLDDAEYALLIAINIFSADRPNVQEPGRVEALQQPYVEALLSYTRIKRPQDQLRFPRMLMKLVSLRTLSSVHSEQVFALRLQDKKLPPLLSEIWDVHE
Chain of Nuclear receptor subfamily 4 group A member 2 (Homo sapiens) (P43354 whole entry, looked up): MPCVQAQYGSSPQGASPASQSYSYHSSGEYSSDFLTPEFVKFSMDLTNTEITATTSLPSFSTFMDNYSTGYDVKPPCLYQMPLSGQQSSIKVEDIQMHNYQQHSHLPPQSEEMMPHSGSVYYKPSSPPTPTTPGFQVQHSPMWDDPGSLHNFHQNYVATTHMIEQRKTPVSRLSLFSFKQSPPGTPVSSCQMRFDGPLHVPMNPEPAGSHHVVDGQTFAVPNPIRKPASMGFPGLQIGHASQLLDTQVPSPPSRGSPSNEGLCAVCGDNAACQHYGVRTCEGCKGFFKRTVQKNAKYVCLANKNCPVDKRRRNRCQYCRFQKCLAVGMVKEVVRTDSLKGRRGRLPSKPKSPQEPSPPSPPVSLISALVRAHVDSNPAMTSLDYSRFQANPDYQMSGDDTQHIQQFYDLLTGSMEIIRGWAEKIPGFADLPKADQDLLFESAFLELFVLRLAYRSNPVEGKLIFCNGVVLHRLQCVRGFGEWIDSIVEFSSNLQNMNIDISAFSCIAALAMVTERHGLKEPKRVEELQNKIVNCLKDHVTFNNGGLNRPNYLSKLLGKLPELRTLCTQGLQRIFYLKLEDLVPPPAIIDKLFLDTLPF
Chain of Transcriptional activator Myb (Homo sapiens) (P10242 whole entry, looked up): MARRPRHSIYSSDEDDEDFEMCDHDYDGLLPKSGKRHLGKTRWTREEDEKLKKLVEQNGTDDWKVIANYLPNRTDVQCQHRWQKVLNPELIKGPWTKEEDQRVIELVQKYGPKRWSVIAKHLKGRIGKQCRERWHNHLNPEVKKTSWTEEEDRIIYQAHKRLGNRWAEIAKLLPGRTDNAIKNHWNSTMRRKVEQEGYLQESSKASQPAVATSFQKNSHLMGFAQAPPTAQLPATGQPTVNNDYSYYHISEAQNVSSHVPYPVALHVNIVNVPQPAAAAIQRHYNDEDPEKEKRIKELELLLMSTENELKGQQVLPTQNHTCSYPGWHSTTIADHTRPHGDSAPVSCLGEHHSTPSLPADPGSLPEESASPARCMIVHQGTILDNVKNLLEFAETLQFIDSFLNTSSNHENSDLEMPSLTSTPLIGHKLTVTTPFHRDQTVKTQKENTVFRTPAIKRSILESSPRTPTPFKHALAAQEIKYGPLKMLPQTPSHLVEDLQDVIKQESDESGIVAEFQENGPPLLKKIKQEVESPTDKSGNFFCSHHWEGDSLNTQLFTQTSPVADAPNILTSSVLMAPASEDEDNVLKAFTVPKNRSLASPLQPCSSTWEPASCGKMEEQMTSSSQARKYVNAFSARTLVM
Chain of Hepatocyte nuclear factor 4-alpha (Homo sapiens) (P41235 whole entry, looked up, the tested form may be a part): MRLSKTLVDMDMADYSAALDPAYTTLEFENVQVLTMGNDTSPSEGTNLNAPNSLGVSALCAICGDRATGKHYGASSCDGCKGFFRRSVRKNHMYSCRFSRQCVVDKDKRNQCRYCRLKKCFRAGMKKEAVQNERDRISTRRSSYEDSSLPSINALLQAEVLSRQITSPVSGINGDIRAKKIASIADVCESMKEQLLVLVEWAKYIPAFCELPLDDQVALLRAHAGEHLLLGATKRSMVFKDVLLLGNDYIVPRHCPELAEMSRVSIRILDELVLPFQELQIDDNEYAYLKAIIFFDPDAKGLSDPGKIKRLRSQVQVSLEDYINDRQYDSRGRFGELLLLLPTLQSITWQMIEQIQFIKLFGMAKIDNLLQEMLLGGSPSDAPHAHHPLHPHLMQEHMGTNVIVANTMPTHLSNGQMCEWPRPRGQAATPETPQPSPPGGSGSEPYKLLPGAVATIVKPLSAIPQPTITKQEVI
Chain of Nuclear respiratory factor 1 (Homo sapiens) (Q16656 whole entry, looked up, the tested form may be a part): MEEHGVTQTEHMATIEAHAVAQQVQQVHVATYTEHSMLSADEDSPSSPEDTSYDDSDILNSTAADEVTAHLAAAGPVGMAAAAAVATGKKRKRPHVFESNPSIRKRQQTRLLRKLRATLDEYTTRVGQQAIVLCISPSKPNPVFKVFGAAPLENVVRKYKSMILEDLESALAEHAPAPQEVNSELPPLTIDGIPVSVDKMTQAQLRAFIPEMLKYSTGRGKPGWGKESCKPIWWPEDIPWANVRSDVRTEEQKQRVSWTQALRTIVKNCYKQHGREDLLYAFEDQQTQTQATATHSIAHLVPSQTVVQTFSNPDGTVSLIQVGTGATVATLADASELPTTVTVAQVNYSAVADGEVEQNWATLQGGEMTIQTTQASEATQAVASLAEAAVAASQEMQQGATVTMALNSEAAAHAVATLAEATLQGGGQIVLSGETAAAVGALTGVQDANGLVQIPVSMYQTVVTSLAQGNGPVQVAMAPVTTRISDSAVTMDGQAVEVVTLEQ
Chain of Oxysterols receptor LXR-alpha (Homo sapiens) (Q13133 whole entry, looked up): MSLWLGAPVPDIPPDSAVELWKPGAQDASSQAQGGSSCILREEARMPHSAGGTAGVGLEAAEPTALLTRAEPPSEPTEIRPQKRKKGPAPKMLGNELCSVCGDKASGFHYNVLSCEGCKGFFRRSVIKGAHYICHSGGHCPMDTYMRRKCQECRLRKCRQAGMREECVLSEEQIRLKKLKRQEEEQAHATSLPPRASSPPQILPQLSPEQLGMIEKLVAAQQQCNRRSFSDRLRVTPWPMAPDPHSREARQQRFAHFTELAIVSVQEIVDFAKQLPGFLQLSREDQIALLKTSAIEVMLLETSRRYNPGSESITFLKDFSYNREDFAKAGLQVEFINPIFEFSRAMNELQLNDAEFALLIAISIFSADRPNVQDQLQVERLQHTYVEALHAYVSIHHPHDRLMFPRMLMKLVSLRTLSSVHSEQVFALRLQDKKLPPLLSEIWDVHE

Consider `NC(=O)Cn1c(=O)cc(CCN2CCN(c3nccc4sccc34)CC2)c2ccc(F)cc21`, for which the compound was called inactive in experiment [1], in experiment [2], in experiment [3], in [4], in experiment [5] and in experiment [6]. Further, in experiment [7], the compound was classed as inactive.
Take `CC(=O)Oc1ccccc1C(=O)O`: the outcome in experiment [1], in experiment [9], in experiment [10], in [5], in experiment [6] and in [7] was inactive. The half-maximal activity concentration (AC50) in experiment [2] was 71.6 µM (active); in [8], 100 µM (active); in experiment [4] it was 100 µM (active).
As to `COc1cc(-c2nc(NC(=O)c3cc4cc(C)cc(C)c4n3CC(=O)O)sc2CCC2CCCCC2)c(OC)cc1Cl`, the compound was called inactive in experiment [1], in [2], in experiment [8], in [9], in [10] and in experiment [3]. Moreover, the compound was called inactive in experiment [4] and in experiment [6]. Moreover, the AC50 in experiment [5] is 24.2 µM (active); in experiment [7], 27 µM (active).
Regarding `O=C(O)CCCCC(=O)O`, the result in experiment [1], in [8], in [9], in [3], in [4] and in [5] was inactive. Further, the compound was classed as inactive in experiment [6] and in experiment [7].
Take `Nc1nc(N)c2nc(CNc3ccc(C(=O)N[C@@H](CCC(=O)O)C(=O)O)cc3)cnc2n1`: the compound was called inactive in experiment [1], in experiment [8], in [9], in experiment [10], in [4] and in experiment [5]. The result in experiment [6] and in experiment [7] was inactive.
For the compound `COCCOC[C@H](CC1(C(=O)NC2CCC(C(=O)O)CC2)CCCC1)C(=O)Oc1ccc2c(c1)CCC2` (stereo not given in full), the outcome in [1], in [8], in experiment [10], in experiment [4], in experiment [5] and in [6] was inactive. Moreover, the compound was classed as inactive in [7].
Take `Cc1cc(NC(=O)C(=O)O)cc(C)c1Oc1ccc(O)c2c1CCC2`: the compound was classed as inactive in experiment [1], in [8], in experiment [9], in experiment [10], in experiment [3] and in experiment [4]. For the same compound, the result in experiment [5], in experiment [6] and in [7] was inactive.
Consider `CCCCCCOCCO`, for which the outcome in experiment [1], in [2], in experiment [8], in experiment [9], in experiment [10] and in experiment [3] was inactive. Also, the call in [4], in [5], in experiment [6] and in experiment [7] was inactive.
As for `Nc1ccccc1N`, the call in experiment [1], in experiment [2], in [8], in experiment [9], in experiment [10] and in experiment [3] was inactive. In addition, the call in [5] and in experiment [6] was inactive. In addition, the AC50 in experiment [7] was 46.1 µM (active).
As for `Cc1ccccc1Cl`, the outcome in experiment [2], in experiment [8], in experiment [10], in experiment [5], in [6] and in [7] was inactive.
Take `c1cc(-c2ccncc2)ccn1`: the result in experiment [2], in experiment [9], in [4], in experiment [5], in experiment [6] and in [7] was inactive.
Take `CN[C@H]1CC[C@@H](c2ccc(Cl)c(Cl)c2)c2ccc(S(N)(=O)=O)cc21`: the call in [8], in experiment [9], in [10], in experiment [3], in experiment [5] and in experiment [6] was inactive. The call in [7] was inactive.
`NCC1(Cc2noc(=O)[nH]2)CCCCC1`: the compound was called inactive in [2], in experiment [10], in [4], in experiment [5], in experiment [6] and in experiment [7].
With `COc1cc(/C=C/C(=O)CC(=O)/C=C/c2ccc(O)c(OC)c2)ccc1O`, the outcome in experiment [2], in experiment [8], in experiment [9], in experiment [10], in experiment [3] and in [4] was inactive. Moreover, the compound was called inactive in experiment [5] and in experiment [6]. Moreover, in experiment [7], the AC50 is 33.4 µM (active).
With `O=c1c(O)c(-c2ccc(O)c(O)c2)oc2cc(O)cc(O)c12`, the compound was called inactive in experiment [2], in experiment [8], in [3], in [4], in [5] and in [6]. Moreover, in [7], the call was inactive.
Consider `CCCCCCCCCCCCCCCC`, for which the outcome in [2], in experiment [8], in experiment [9], in [10], in experiment [3] and in experiment [5] was inactive. The outcome in experiment [6] and in [7] was inactive.
For `FC(F)(F)C(F)(F)C(F)(F)C(F)(F)C(F)(F)C(F)(F)CCI`, the outcome in experiment [2], in experiment [8], in experiment [10], in [3], in experiment [5] and in experiment [6] was inactive. Besides, in [7], the compound was classed as inactive.
In the case of `CN1CCCC1=O`, the outcome in experiment [2], in [8], in experiment [10], in experiment [4], in experiment [5] and in [6] was inactive. Besides, in [7], the compound was classed as inactive.

For the origin of these results see PubChem BioAssay (EPA / NIEHS).
